Compound activity deposited in PubChem BioAssay by National Center for Advancing Translational Sciences (NCATS).
IL1B secr inh = inhibitors of inflammasome signaling (IL-1 beta secretion). 360,000 tested, 4.7% active. activity change, % at 57.5 µM. THP-1 LPS/ATP IL-1B secretion, AlphaLISA, 16 h; hits give low values; in the data active means activity change below about -50%; inconclusive means mostly about -30% to -49%; further: on the % scale 0 is the no-effect control and ±100 the full control effect
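Secreted IL-1B measured by AlphaLISA bead assay after 16 h compound exposure of THP-1 cells; compounds (final up to 57.5 uM) added 1 h before LPS (250 ng/mL) and ATP (1.25 mM) stimulation; lower signal means less secretion.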
DRD3 antagonist = blocks the human D3 dopamine receptor; max response, negative = inhibition, %; 360,000 tested, 2.5% active; D3R cells, DiscoveRx beta-arrestin luminescence, antagonist mode; hits give low values; P35462; in the data active means max response below about -50%; inconclusive means no clear call, values can overlap the other calls; further: on the % scale 0 is the no-effect control and ±100 the full control effect
Target sequence (P35462 whole entry, looked up): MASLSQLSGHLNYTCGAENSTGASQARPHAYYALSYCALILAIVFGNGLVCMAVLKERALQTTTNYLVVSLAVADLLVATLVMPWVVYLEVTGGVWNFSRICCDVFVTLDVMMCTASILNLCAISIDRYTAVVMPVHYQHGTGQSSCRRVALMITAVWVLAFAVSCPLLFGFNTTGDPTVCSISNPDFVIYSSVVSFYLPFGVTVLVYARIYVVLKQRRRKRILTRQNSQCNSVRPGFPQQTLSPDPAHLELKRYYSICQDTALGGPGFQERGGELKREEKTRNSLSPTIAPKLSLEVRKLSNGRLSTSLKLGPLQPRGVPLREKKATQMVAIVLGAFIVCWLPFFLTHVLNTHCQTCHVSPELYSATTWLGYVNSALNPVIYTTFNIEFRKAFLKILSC
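Cells expressing the human receptor were seeded at 1500 cells/well, incubated overnight at 37 degrees C in 5% CO2, then exposed to library compounds with dopamine controls for 90 minutes at 37 degrees C before luminescent detection.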
ClpP mod = qHTS Assay for Activators of ClpP; ATP-dependent Clp protease proteolytic subunit (Bacillus subtilis (strain 168)), P80244; purified B. subtilis ClpP, FRET peptide cleavage, 20 min; Potency, µM (highest dose often 57.5 µM), for the others: top-dose activity change, negative = active; 340,000 tested, 1.9% active; AID 651965, 2013; active means well fitted falling curve with a large enough effect; inconclusive means small, poorly fitted or top-dose-only effect; inactive means no such curve, though single readings can be large or run the other way; further: potency means the concentration at half of the fitted maximal effect; the source files actives as falling curves though it sought activators and does not explain the sign; nearly all actives have a fitted effect of over 65% in size
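FRET quenching reversal measured ClpP activation: 10 microg/mL B. subtilis ClpP at pH 8 with the FRET-FV decapeptide, read at 430 nm after 320 nm excitation. The 20-min minus 0-min signal was scaled between DMSO/no-enzyme wells and ADEP (5.8 microM final).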
TDP1 cell CPT = growth inhibition of DT40 Tdp1-/-;hTDP1 cells with camptothecin (screen for TDP1 inhibitors). chicken DT40 Tdp1-/-;hTDP1 cells + 20 nM CPT, ATP luminescence, 48 h. AID 686979. Potency, µM (titrated, usually from 46.2 µM), inactives show top-dose activity change, negative = growth inhibition, most hits filed as inhibitors. 420,000 tested, 12% active; further: potency means the concentration at half of the fitted maximal effect; on the % scale 0 is the no-effect control and ±100 the full control effect; nearly all actives have a fitted effect of over 55% in size
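Chicken DT40 Tdp1-/- cells stably complemented with human TDP1 were seeded at 400 cells/well in medium containing 20 nM camptothecin, exposed to pin-transferred compounds, and grown at 37 °C for at least 48 hr. Viability was read as ATP luminescence.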
DRD3 agonist = activates the human D3 dopamine receptor; D3R DiscoveRx beta-arrestin cells, luminescence, 90 min; max activation, %; 410,000 tested, 0.58% active; AID 652048; in the data active means max activation above about 30%; further: 0% is about no effect
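Cells at 1500/well, incubated overnight, then treated with pinned compounds (dopamine as control) for 90 min at 37 degrees C. DiscoveRx reagent added for 30 - 60 minutes at room temperature; luminescence read.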
DT40 TDP1 no CPT = qHTS for Inhibitors of human tyrosyl-DNA phosphodiesterase 1 (TDP1): qHTS in cells in absence of CPT; Potency, µM (titrated, usually from 46.2 µM), without a hit: top-dose activity change, negative = growth inhibition, actives largely listed as inhibitors; 420,000 tested, 15% active; DT40 Tdp1-/- hTDP1 cells, no CPT, ATP luminescence, 48 h; further: potency means the concentration at half of the fitted maximal effect; on the % scale 0 is the no-effect control and ±100 the full control effect; nearly all actives have a fitted effect of over 55% in size
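Readout: luminescence from CellTiter-Glo after 30 min in the dark at RT. Cells: DT40 Tdp1-/- with stable hTDP1, 400/well. Exposure: compounds alone, ≥48 hr, 37 °C.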
Numbers without * were called inactive; ? = inconclusive; / = no result given. Compounds with a hit are over-represented: about 21% of the library has one in this group of screens. Unless noted, the call rests on the fitted dose curve; in most records, active means well fitted inhibition curve with a large enough effect; inconclusive means small, poorly fitted or top-dose-only effect; inactive means flat fitted curve, though single readings scatter.

SMILES	IL1B secr inh	DRD3 antagonist	ClpP mod	TDP1 cell CPT	DRD3 agonist	DT40 TDP1 no CPT
Cc1onc(-c2ccccc2)c1C(=O)N/N=C/c1cc(Br)c(O)c(Br)c1	11.6	7.4	-27.6%	?	-1.2	?
Cc1cccc(N(C(=O)c2snc(C(N)=O)c2N)C(C)C(=O)NCC2CCCO2)c1 (configuration not stated)	?	-8.6	-1.0%	-2.0%	-3.1	-21.6%
COc1ccccc1N(C(=O)c1snc(C(N)=O)c1N)C(C(=O)NC1CCCC1)c1ccco1 (configuration not stated)	-8.4	17.1	?	?	-16.8	-16.7%
CCN(C(=S)Nc1cc(S(=O)(=O)N2CCOCC2)ccc1Cl)c1cccc2ccccc12	9.1	8.9	11.2µM*	18.4µM*	2.8	?
COc1ccccc1CNc1nc(Nc2ccccc2-n2cccn2)c2sccc2n1	-14.8	41.6	5.1%	14.6µM*	9.3	16.4µM*
CC(C)Oc1ccc(C(=O)Nc2nnc3n2CCS3)cc1	/	/	1.2%	-23.6%	-1.9	-20.8%
Cc1ccc(N2CN(S(=O)(=O)c3cccc([N+](=O)[O-])c3)c3nc4ccccc4nc32)cc1	-7.6	9.5	-11.6%	6.8%	4.5	5.9%
C=CCNC(=O)c1cccc2c1C(=O)c1ccc(N3CCCC3)cc1S2(=O)=O	-19.0	21.2	0.2%	?	4.4	?
O=C(NCc1ccccc1)c1nc[nH]c1C(=O)N1CCc2ccccc2C1	6.5	17.5	-3.0%	?	4.1	?
COc1cccc(-n2cc(C(=O)NC(C)C)c3ccccc3c2=O)c1	26.3	24.9	-0.9%	5.1%	4.9	-2.4%
COC(=O)c1ccc(NC(=O)CC2C(=O)N(c3ccc(C)cc3)C(=O)N2Cc2ccc(OC)cc2)cc1 (configuration not stated)	/	/	-4.6%	?	5.2	?
CCN1CCN(c2cc(C)c3cc(NC(=O)c4ccc(OC)c(OC)c4)ccc3n2)CC1	-26.1	-22.3	-26.0%	14.6µM*	-14.6	16.4µM*
CCCCN1C(=O)C(O)(CC(=O)c2ccc(C)cc2C)c2cc(Br)ccc21 (configuration not stated)	/	/	0.2%	16.4µM*	4.2	16.4µM*
Cc1ccc(C)c(NS(=O)(=O)c2ccc(-c3cnc(C4CC4)o3)cc2)c1	51.0	-5.2	-6.3%	0.0058µM*	-6.6	0.0052µM*
COC(=O)c1cc(NS(=O)(=O)c2ccc(N3CCOCC3)c(N)c2)cc(C(=O)OC)c1	-54.1*	1.2	-6.7%	-2.2%	-3.4	-7.8%
O=C(OCC(=O)N1CCC(Cc2ccccc2)CC1)c1ccccc1O	-8.3	0.6	/	?	-1.0	29.1µM*
O=C(NCc1nnc(SCC(=O)N2CCN(c3ccccc3)CC2)o1)c1ccc(F)cc1	50.6	0.6	-29.1%	?	3.7	20.6µM*
CCCn1c2ccccc2c2cnn(CC(=O)NCCc3ccc(S(N)(=O)=O)cc3)c(=O)c21	/	/	4.3%	?	3.2	?
CCCS(=O)(=O)N1CCN(Cc2ccc3c(c2)c2ccccc2n3CC)CC1	?	-21.6	?	20.6µM*	-9.1	?
COc1ccc(CCc2c[nH]c(=O)c3cncnc23)cc1OC	/	/	3.4%	-19.4%	/	?
Cc1ccccc1N=C/C=C1/C=C(c2ccccc2)OC(C)(C)O1	-11.1	7.3	-2.1%	?	4.8	?
O=C(NCCc1ccc(C(F)(F)F)cc1)C1CCC(=O)N(CCCN2CCCC2=O)C1 (configuration not stated)	14.7	1.5	-2.1%	-19.3%	-0.2	1.4%
NC(=O)C1CCN(C(=O)C(=O)c2cn(CC(=O)N3CCCCCC3)c3ccccc23)CC1	6.2	-4.4	-2.0%	-10.0%	-3.9	22.5%
COc1cc2c(cc1OC)-c1cc(Nc3ccc(F)cc3)nc(=O)n1CC2	-51.2*	30.1	?	?	1.3	?
O=C(Cn1[nH]c(=O)c2ccccc2c1=O)Nc1ccc2c(c1)CCC2	28.6	?	-1.9%	-14.8%	-1.3	-15.9%
Nc1c(C(=O)Nc2ccc3c(c2)OCCO3)nnn1Cc1cccc(Br)c1	-51.3*	22.7	-10.0%	?	1.2	23.1µM*
